# Most compounds without a hit are left out; they make up all but 9.2% or so of the library.
# ELG1 repair inh: ELG1-dependent DNA repair inhibition. HEK293T ELG1-luciferase reporter, luminescence, 16 h; DNA damage induced by 5-fluorouridine. Potency, µM (top dose mostly 46.1 µM), for the others: at the top dose activity change, negative = inhibition, actives largely listed as inhibitors. hit rate 2.3% among 330,000. AID 504467; note: % is set by controls: 0 for no effect and ±100 for the full control effect; nearly all actives have a fitted effect of over 55% in size
#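 Step one: seed 2,000 cells per well. Step two: pin-transfer compound or DMSO alongside 5-fluorouridine. Step three: incubate 16 hr, 37 °C, 5% CO2. Step four: add ONE-Glo, wait 30 min, read luminescence.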
# Rab9 prom act: Rab9 promoter activation; Potency, µM (top dose mostly 9.22 µM), without a hit: top-dose activation, negative = inhibition, most hits filed as activators; Huh7 Rab9 promoter-luciferase reporter, luminescence, 24 h; hit rate 2.8% among 320,000; AID 485297; note: % of control where 0% means no effect; nearly all actives have a fitted effect of over 60% in size
#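 Cell-based reporter: Huh7 stable for Rab9 promoter-driven luciferase, plated in reduced-serum medium with 10% FBS at 1500 cells/well, compound-treated 24 h at 37 °C, luminescence read after 10 min reagent.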
# NPC1 prom act: activators of NPC1 promoter | Huh7 NPC1 promoter luciferase reporter, 24 h | Potency, µM (highest dose often 9.22 µM), without a hit: top-dose activation, usual class: activators | hit rate 2.4% among 320,000; note: % of control where 0% means no effect; nearly all actives have a fitted effect of over 60% in size
#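 Cells: Huh7 expressing luciferase under the NPC1 promoter, 1500/well. Seeded 2 h, compound added, incubated 24 h at 37 °C. Luciferase reagent, 10 min ambient, then luminescence.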
# FLuc counter: counter-screen for miR-21 project: firefly luciferase inhibitors or activators; AID 588342; Potency, µM (doses to about 57.5 µM), for the others: at the top dose activity change, negative = inhibition, actives largely listed as inhibitors; hit rate 6.9% among 360,000; purified FLuc, Km substrates, luminescence inhibition;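 note: plate controls were vehicle for no effect and reference inhibitor for full effect; nearly all actives have a fitted effect of over 55% in size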
# Target sequence (P08659 whole entry, looked up): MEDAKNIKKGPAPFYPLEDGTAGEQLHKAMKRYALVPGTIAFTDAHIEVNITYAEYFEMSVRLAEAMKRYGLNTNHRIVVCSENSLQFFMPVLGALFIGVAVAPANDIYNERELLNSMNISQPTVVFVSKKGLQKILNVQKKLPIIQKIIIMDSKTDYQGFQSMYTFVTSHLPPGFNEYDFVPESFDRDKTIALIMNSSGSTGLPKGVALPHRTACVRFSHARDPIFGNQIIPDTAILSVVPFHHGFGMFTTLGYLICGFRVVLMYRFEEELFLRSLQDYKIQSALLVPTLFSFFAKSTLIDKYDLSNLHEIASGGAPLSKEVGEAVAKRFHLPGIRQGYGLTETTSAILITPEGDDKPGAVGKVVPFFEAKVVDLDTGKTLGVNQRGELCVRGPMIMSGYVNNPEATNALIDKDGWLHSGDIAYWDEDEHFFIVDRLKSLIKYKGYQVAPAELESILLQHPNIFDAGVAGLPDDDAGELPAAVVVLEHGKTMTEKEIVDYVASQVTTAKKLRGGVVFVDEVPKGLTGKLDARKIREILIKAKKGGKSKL
#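 Biochemical qHTS of compounds, final roughly 60 µM downward over six points, against 10 nM purified firefly luciferase using Km concentrations of substrates (10 uM D-luciferin, 10 uM ATP) in Tris acetate pH 7.5 buffer; luminescence output.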
# SMN2 splice up: enhancers of SMN2 splice variant expression; HEK293 SMN2-luciferase splicing reporter, luminescence, 30-36 h; Potency, µM (doses to about 46.1 µM), for inactives: top-dose activity change, positive = activation, hits mostly activators; hit rate 2.8% among 210,000; AID 1458; note: % of control where 0% means no effect; nearly all actives have a fitted effect of over 55% in size
#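 HEK293 cells carry an SMN2 minigene-luciferase reporter in which exon 7 inclusion puts luciferase in frame. Cells were seeded at 2000 cells/well, attached for 10-12 hours, then exposed to compounds for 30-36 hours at 37C before ONE-Glo luminescence.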
# ELG1 genotoxic: genotoxicity induction in ELG1-luciferase HEK293T cells | AID 504466 | HEK293T ELG1-luciferase reporter, luminescence, 16 h | hit rate 1.3% among 330,000 | Potency, µM (series often up to 46 µM), without a hit: at the highest dose activity change, positive = activation, usual class: activators; note: % of control where 0% means no effect; nearly all actives have a fitted effect of over 60% in size
#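 Genotoxic stress is detected as increased luminescence from luciferase-tagged ELG1 in HEK293T cells, measured with ONE-Glo after a 16 hr treatment at 37 °C.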
# Numbers without * were called inactive; ? = inconclusive; / = no result shown; [ ] = dose if it differs, or a comment. Calls come from the whole dose curve; as a rule, active = well fitted curve in the direction sought with a large enough effect; inconclusive = small, poorly fitted or top-dose-only effect, or another doubt; inactive = no such curve, though single readings can be large; an effect the other way counts as inactive or inconclusive. Potency is the fitted concentration of half-maximal effect.
SMILES,ELG1 repair inh,Rab9 prom act,NPC1 prom act,FLuc counter,SMN2 splice up,ELG1 genotoxic
Clc1ccc(C2Nc3cccc4cccc(c34)N2)cc1Cl,0%,16%,26%,24µM*,/,-3%
Cc1c2c(nc3ccccc13)CCC(C)C2 (stereo unspecified),4%,3%,-3%,?,11%,0%
CCOC(=O)CN1C(=O)S/C(=C\c2ccc(-c3ccc(C(=O)O)c(Cl)c3)o2)C1=O,-8%,9%,-4%,-9%,/,-2%
COc1ccc(-n2nc3c(N4CCC(C(=O)NCc5cccc(F)c5)CC4)nnc(C)c3c2C)cc1,/,/,/,-8%,/,/
C=CCOc1ccc(C[C@H](N)C(=O)NC[C@H]2O[C@@H](n3cnc4c(N)ncnc43)[C@H](O)[C@@H]2O)cc1,11%,/,/,/,/,9%
Cc1cccc2c1[nH]c1nc(N/N=C\c3ccco3)nnc12,13%,14%,11%,-12%,-1%,3%
CC(C)(C)c1ccc(-c2noc(-c3ccno3)n2)cc1,?,1.4µM*,1.3µM*,1.9µM*,/,?
S=C(NCCCc1ccccc1)NC1CCCCC1,?,21%,18%,-19%,/,5%
CC(=O)CCC(=O)N1CCCC(CNC(=O)c2ccc(-c3ccccc3)cc2)C1 (stereo unspecified),14%,25%,17%,11µM*,/,4%
CCC(C)N(C(=O)CSc1nnc2ccccn12)C1CCS(=O)(=O)C1 (stereo unspecified),15%,3%,-2%,-1%,/,0%
Cc1cc(NC(=O)CC2CCCC2)n(-c2nc3ccccc3[nH]2)n1,23µM*,-2%,23%,1%,-35%,-12%
Cc1ccsc1/C=N/Nc1nc(=O)[nH]nc1C,?,2.8µM*,?,?,18µM*,?
CC(=O)OCC(=O)N1N=C(c2ccc3ccccc3c2)CC1c1ccccc1 (stereo unspecified),21%,3.2µM*,?,-11%,22%,8%
COC(=O)c1cc(S(=O)(=O)Nc2cc(S(=O)(=O)N(C)C)ccc2C)oc1C,9%,-3%,-1%,1%,/,-1%
Cc1cccc(NC(=O)CNC(=O)c2ccc3c(c2)OCO3)n1,-1%,-2%,-1%,-13%,/,2%
CC(C)NC(=O)C1CCN(C2CCN(C(=O)c3cc4c(s3)CCCCC4)CC2)CC1,-14%,-13%,-5%,-8%,-22%,-7%
CC(C)CCn1c(=O)c2ccccc2n2c(CCC(=O)NCC3CCCO3)nnc12 (stereo unspecified),-10%,0%,-1%,0%,/,-4%
Brc1ccc2ncnc(NCc3ccco3)c2c1,8.2µM*,-4%,1%,-13%,-59%,-12%
COc1cccc(CNC(=O)CSC2=Nc3ccccc3C3=NC(C(C)C)C(=O)N23)c1 (stereo unspecified),/,/,/,1%,/,/
COC(=O)C1CCN(C(=O)Nc2ccccc2)CC1,-2%,-6%,-9%,3%,-9%,0%
COc1cc(C2Nc3ccc4ncccc4c3C3=C2C(=O)CC(C)(C)C3)cc(OC)c1O (stereo unspecified),?,-11%,-1%,-2%,28µM*,?
COC(=O)c1cnn(-c2ccc(F)cc2F)c1/C=N/NC(N)=S,13µM*,-5%,2%,1%,/,-7%
O=C(Nc1ccn(Cc2ccc(Cl)cc2)n1)c1ccc2c(c1)OCO2,/,/,/,21µM*,6%,/
O=C(NCc1cccnc1)/C(=C\c1ccc(-c2cccc(Cl)c2)o1)S(=O)(=O)c1ccccc1,16µM*,-21%,-15%,-13%,-102%,-19%
COC(=O)c1ccc2nc(-c3ccc4c(c3)OCO4)cn2c1,?,0.1µM*,0.22µM*,0.3µM*,/,?
CC1CCCC(NC(=O)C2CCN(S(=O)(=O)c3cccc4nonc34)CC2)C1C (stereo unspecified),?,-5%,-6%,4%,/,6%
COc1cc(CNc2cccc(C(=O)O)c2)cc(Br)c1OCC(=O)NC(C)(C)C,?,-4%,-17%,2%,/,1%
O=C(Nc1ccc(Oc2ncnc3cc(Cl)ccc23)nc1)c1cccs1,?,-3%,-2%,-1%,/,?
